# RGS4-Gao reg: modulates binding of RGS4 to human Galphao | P09471 | AID 1415 | binding response (% of control), % at 10 µM | 0.33% of 220,000 active | Multiplexed bead flow cytometry; actives lie on both sides; in the data active = binding response below about 49% or above about 150%; inactive = in between;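 also: fluorescent Galphao activated with aluminum fluoride binding bead-coupled RGS4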
# Target sequence (P09471 whole entry, looked up): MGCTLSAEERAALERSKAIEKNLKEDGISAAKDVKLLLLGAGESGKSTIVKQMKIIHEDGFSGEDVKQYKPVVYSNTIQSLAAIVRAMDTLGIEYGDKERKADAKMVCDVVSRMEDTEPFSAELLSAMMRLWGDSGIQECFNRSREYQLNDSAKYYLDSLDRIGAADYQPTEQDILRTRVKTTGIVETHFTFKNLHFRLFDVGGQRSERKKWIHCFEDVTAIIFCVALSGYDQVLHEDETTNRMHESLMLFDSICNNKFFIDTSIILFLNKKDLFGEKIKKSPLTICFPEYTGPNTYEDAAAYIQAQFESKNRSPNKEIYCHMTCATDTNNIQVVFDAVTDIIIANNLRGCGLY
# RGS16-Gao: modulates binding between human RGS16 and Galphao; 0.38% of 220,000 active; AID 1441; binding response (% of control), % at 10 µM; bead-based flow cytometry RGS16-Galphao binding, fluorescence; actives lie on both sides;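 also: Galphao activated by GDP with aluminum fluoride before binding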
# Target sequence (O15492 whole entry, looked up): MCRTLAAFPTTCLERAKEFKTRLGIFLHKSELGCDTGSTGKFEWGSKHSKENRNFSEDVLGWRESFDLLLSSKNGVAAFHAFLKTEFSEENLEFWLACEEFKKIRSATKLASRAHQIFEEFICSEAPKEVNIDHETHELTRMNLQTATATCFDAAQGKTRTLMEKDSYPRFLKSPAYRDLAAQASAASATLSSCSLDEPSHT
# Target sequence (P09471 whole entry, looked up): as the sequence (P09471 whole entry, looked up) above
# GSH bead fluor: GSH bead compound fluorescence profile. GSH beads flow cytometry, compound fluorescence 488/530 nm; hits give high values. 0.25% of 190,000 active. fluorescence (KMESF) at 10 µM; in the data active = fluorescence above about 89;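 also: glutathione beads carrying GST-tagged Bcl family fusion proteins plus one bare bead set; values are compound well signal with DMSO vehicle wells as background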
# RGS7-Gao reg: modulates binding of RGS7 to human Galphao | 0.35% of 220,000 active | AID 1439 | Multiplexed bead flow cytometry; actives lie on both sides | P09471 | binding response (% of control), % at 10 µM; in the data active = binding response below about 49% or above about 150%; inconclusive = no clear call, values can overlap the other calls; inactive = in between;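 also: fluorescent Galphao held in activated GDP-AlF4 state binding bead-coupled RGS7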
# RGS8-Gao: modulates binding of RGS8 to human Galphao; P09471; multiplexed bead flow cytometry; actives lie on both sides; response (percent of control binding), % at 10 µM; 0.34% of 220,000 active; in the data active = response below about 60% or above about 140%; inactive = in between;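 also: Galphao activated as the GDP aluminium fluoride complex binding bead-coupled RGS8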
# Avidin fluor: compound fluoresces at 488/530 nm on avidin beads; compound fluorescence 488/530 nm, flow cytometry; hits give high values; fluorescence (KMESF) at 10 µM; 0.38% of 220,000 active; in the data active = fluorescence above about 47
# RGS4-Gao HTS: RGS4-Galphao interaction regulator (human). shares compounds with RGS16-Gao. multiplexed bead flow cytometry, RGS–Galpha-o binding. RGS4–Galpha-o binding response, % at 10 µM. 99% of 1,600 active;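 also: fluorescently labeled Galpha-o bound to GDP with aluminium fluoride binding biotinylated RGS beads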
# Avidin counter: counter-screen: compounds disrupting biotin binding to avidin beads; shares compounds with RGS16-Gao; streptavidin beads, fluorescein-biotin binding, flow cytometry; inhibition, % at 10 µM; 1,700 tested, under 10 active;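 active = inhibition above 50%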;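 also: median green fluorescence of gated singlet beads compared with DMSO control wells; 0% = DMSO wells and 100% = complete loss of bead fluorescence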
# RGS8-Gao confirm: confirmation of regulators of human RGS8-Galphao interaction | 3% of 1,700 active | shares compounds with RGS16-Gao | binding response (% of control), % at 10 µM | bead-based flow cytometry RGS8-Galphao binding, fluorescence; actives lie on both sides; in the data active = binding response below about 72% or above about 130%; inactive = in between;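 also: Galphao activated as GDP AlF4 complex before binding bead RGS8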
# RGS7-Gao single: confirmation of regulators of human RGS7-Galphao interaction; 7.8% of 1,700 active; shares compounds with RGS16-Gao; bead-based flow cytometry RGS7-Galphao binding; actives lie on both sides; response (percent of control binding), % at 10 µM; in the data active = response below about 75% or above about 130%; inactive = in between;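 also: fluorescent Galphao activated with GDP and aluminum fluoride binding bead-coupled RGS7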
# RGS16-Gao single: RGS16-Galphao interaction regulation, single point confirmation. shares compounds with RGS16-Gao. bead-based flow cytometry, RGS16-Galphao binding; actives lie on both sides. response (% of control binding), % at 10 µM. 4% of 1,700 active. AID 1838; in the data active = response below about 74% or above about 130%; inactive = in between;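 also: Galphao activated as the GDP aluminium fluoride complex binding bead-coupled RGS16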
# RGS4-Gao single: confirmation of regulators of human RGS4-Galphao interaction; AID 1840; binding response (% of control), % at 10 µM; 4% of 1,700 active; RGS4-Galphao binding, multiplexed bead flow cytometry; actives lie on both sides; shares compounds with RGS16-Gao; in the data active = binding response below about 74% or above about 130%; inactive = in between
# RGS19-Gao single: confirmation of regulators of human RGS19-Galphao interaction; shares compounds with RGS16-Gao; bead-based flow cytometry RGS19-Galphao binding; actives lie on both sides; response (percent of control binding), % at 10 µM; 5% of 1,700 active; in the data active = response below about 50% or above about 160%; inactive = in between;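 also: 100% = no compound control and 0% = blank background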
# * marks the source's active call; other numbers are inactive results; ? = inconclusive; . = not tested or not shown; [ ] = another dose, or the depositor's remark. Only some compounds are listed: those with a hit (about 1.2% of all), similar ones and a draw of the others. Unless noted, no rule for the calls is given here.
SMILES,RGS4-Gao reg,RGS16-Gao,GSH bead fluor,RGS7-Gao reg,RGS8-Gao,Avidin fluor,RGS4-Gao HTS,Avidin counter,RGS8-Gao confirm,RGS7-Gao single,RGS16-Gao single,RGS4-Gao single,RGS19-Gao single
COc1ccc(C(=O)NN/C(=N/S(=O)(=O)c2ccc(C)cc2)c2ccccc2)cc1,100,104,.,?,100,2,.,.,.,.,.,.,.
CC(C)=NOc1cc(NC(=O)CCl)cc([N+](=O)[O-])c1,101,106,13,100,102,4,.,.,.,.,.,.,.
O=C(Cn1c(C(F)(F)F)nc2ccccc21)Nc1ccccc1N1CCOCC1,48*,42,35,45*,54*,8,.,0,99,102,100,103,103
Cc1cc(-c2n[nH]c(=S)n2/N=C/c2cc([N+](=O)[O-])ccc2Cl)n[nH]1,83,-2.0*,7,79,66,7,83*,0,97,123,96,103,92
O=C(CNC(=O)/C(=C\c1ccccc1)NC(=O)c1ccc(Br)cc1)OCc1ccccc1,98,94,24,96,99,11,.,.,.,.,.,.,.
COc1ccc(NC2(c3ccccc3)OC(=O)c3ccccc32)cc1 (configuration not stated),.,.,14,.,.,.,.,0,105,104,105,104,111
S=C1NCN(Cc2cccnc2)CN1c1cccc2ccccc12,26*,26,.,?,44*,1,.,-1,98,90,97,98,92
CN(C)C(=O)NC(Nc1ccc(Cl)cc1Cl)C(Cl)(Cl)Cl (configuration not stated),71,17*,18,67,56*,7,71*,2,95,89,89,89,92
CC(c1ccccc1C(O)(c1ccccc1)c1ccccc1)N(C)C (configuration not stated),17*,-43,9,7.0*,14*,-3,.,1,104,107,108,107,91
O=C(O)c1cc(S(=O)(=O)N2CCOCC2)ccc1N1CCCCC1,97,98,21,100,98,9,.,.,.,.,.,.,.
Cc1ccc(C(=O)Nc2ccccc2NC(=O)c2ccc(C)o2)o1,55,-12,240*,65,60*,3,55*,-2,101,98,100,100,118
Cc1ccc(/C=N/NC(=O)c2ccc3nc[nH]c3c2)o1,156*[activator],92,.,?,95,128*,.,3,98,90,98,96,78
O=C(COc1ccccc1[N+](=O)[O-])Nc1ccc(Br)cc1,133,126,.,?,119,7,.,.,.,.,.,.,.
CCn1nnnc1NCc1ccc(N2CCCC2)cc1,35*,320,22,65,76,0,.,-1,98,93,93,96,89
COc1ccccc1/C=C/C=C1\Oc2c(ccc(O)c2CN2CCN(CCO)CC2)C1=O,218*[activator],284,15,246*[activator],146*[activator],127*,.,1,104,107,101,101,80
CCC(C)(C)NC(=O)c1cc(C(=O)OC)cc([N+](=O)[O-])c1,97,108,30,100,99,8,.,.,.,.,.,.,.
O=C(NCc1ccco1)c1ccc(COc2ccc(Cl)cc2)cc1,89,12*,6,85,75,8,89*,0,99,101,98,100,91
CCN1CC=C2C(C#N)=C(N)C(C#N)(C#N)C(CCc3ccccc3)C2C1 (configuration not stated),106,104,5,101,102,7,.,.,.,.,.,.,.
O=C(O)c1cccc(N2C(=O)C3C4C=CC(C4=C(c4ccccc4)c4ccccc4)C3C2=O)c1 (configuration not stated),95,75,9,94,93,13,.,.,.,.,.,.,.
CC(=O)c1cccc(NC(=O)N2CCCC2C(=O)Nc2ccc3c(c2)OCO3)c1 (configuration not stated),98,97,17,99,101,10,.,.,.,.,.,.,.
CCO[C@@H]1OC(C(=O)NC2CC2)=C[C@H](C2CC2)[C@H]1CCCO,99,102,.,?,97,9,.,.,.,.,.,.,.
Cc1nn(-c2ccccc2)c(C)c1NC(=O)Cc1cccs1,56,58,17,55,68,6,.,.,.,.,.,.,.
O=C(c1cc2n(n1)C(C(F)(F)F)CC(c1ccco1)N2)N1CCN(c2ccccn2)CC1 (configuration not stated),.,.,46,.,.,.,.,-1,99,99,103,96,119
O=C(C[n+]1cccc(CNC(=O)c2ccc(OC(F)F)cc2)c1)Nc1cccc(C(F)(F)F)c1,105,107,9,104,106,4,.,.,.,.,.,.,.
CC(OC(=O)c1ccc([N+](=O)[O-])s1)C(=O)Nc1ncc(Cl)cc1Cl (configuration not stated),98,87,13,100,100,7,.,.,.,.,.,.,.
SMILES,RGS4-Gao reg,RGS16-Gao,GSH bead fluor,RGS7-Gao reg,RGS8-Gao,Avidin fluor,RGS4-Gao HTS,Avidin counter,RGS8-Gao confirm,RGS7-Gao single,RGS16-Gao single,RGS4-Gao single,RGS19-Gao single
Cc1ccc(CN2CCSc3ccc(C(=O)NCc4cccnc4)cc32)cc1,96,93,13,?,98,8,.,.,.,.,.,.,.
CCn1c(O)c(/C=N/N=C/c2ccccc2)c2ccc(C3=NNC(=O)CC3)cc21,.,.,37,.,.,.,.,2,100,111,103,105,100
CCOc1ccc(N2C(=O)CN(O)C=C3N=c4ccccc4=C32)cc1,93,96,20,97,97,5,.,.,.,.,.,.,.
COc1ccc(C2Oc3ccccc3N2C(C)=O)cc1 (configuration not stated),102,100,15,101,102,16,.,.,.,.,.,.,.
COc1ccccc1N(C(=O)c1cncc(Br)c1)c1nc(-c2ccc(C)cc2)cs1,104,91,16,103,98,3,.,.,.,.,.,.,.
CCOC(=O)c1sc(NC(=O)CSc2nnc(Cc3ccccc3)o2)c(C#N)c1C,101,19*,32,135,75,17,101*,-1,70*,143*[activator],51*,94,33*
CC1CC(C)CN(C(=O)/C=C/c2ccc([N+](=O)[O-])s2)C1 (configuration not stated),18*,11*,15,15*,14*,.,.,-2,96,47*,82,58*,81
